Data published in paper PMC4552634, “A New Set of Chemical Starting Points with Plasmodium falciparum Transmission-Blocking Potential for Antimalarial Drug Discovery” (PLoS ONE, 2015).
Read-outs that look alike come from different tables or passages of the source. Out of some 13,000 compounds screened, about 3,200 (25%) showed an effect of 50% or more. This is one part of the list.

System: P. falciparum stage V gametocytes
Set-up: BacTiter-Glo ATP luminescence viability of purified stage V gametocytes in 384-well plates, per cent inhibition versus DMSO
Conditions: 48 h, 5 µM, inhibitor

Row | SMILES | % Inhibition [%] | % Inhibition (% Inhibition) [%]
1 | COc1cc2c(Nc3ccc(NC(=O)c4ccccc4)cc3)ncnc2cc1OCCCN1CCOCC1 [TCMDC-125873] | -52.63 | –
2 | COc1ccc(NC(=O)N2CCCN(CCCCCNC(=O)/C=C/c3ccc(C(F)(F)F)cc3)CC2)cc1Cl [TCMDC-136109] | -28.75 | –
3 | O=C(c1cc(-c2ccco2)[nH]n1)N1CCN(S(=O)(=O)c2ccc(Br)cc2)CC1 [TCMDC-124699] | -28.22 | –
4 | CCCN(c1ccc(O)c(CN2CCCCC2)c1)c1ccc([N+](=O)[O-])cn1 [TCMDC-137486] | 15.96 | –
5 | CC(C)(C)c1cc(/C=C/C(=O)NC2CCC(CN3CCC(c4c[nH]c5ccccc45)CC3)CC2)cc(C(C)(C)C)c1O (centres unmarked) [TCMDC-139767] | – | 105.4
6 | COc1ccc(N2CCN(CCCN3CCN(C(=O)c4ccc(/C=C/c5ccc(Cl)c(Cl)c5)cc4)CC3)CC2)c(OC)c1 [TCMDC-138215] | -35.25 | –
7 | COc1cccc(NC(=O)NCCNc2ccnc(Nc3ccc(F)cc3)n2)c1 [TCMDC-133639] | -6.43 | –
8 | COc1cccc(C(=O)NC(NC(=S)Nc2ccc(OC)cc2[N+](=O)[O-])C(Cl)(Cl)Cl)c1 (centres unmarked) [TCMDC-124141] | 23.91 | –
9 | CCC(CC)(Cc1ccccc1)NC(=O)[C@H](CC1CCCCC1)Nc1ccc(C#N)c2ccccc12 [TCMDC-136634] | -0.7992 | –
10 | CCCCN(CCCC)C(=Nc1cccc(Cl)c1Cl)Nc1ccc(C#N)cc1O [TCMDC-140226] | -14.17 | –
11 | COc1cc(-c2ccc3c(-c4ccc(C(=O)N5CCN(C)CC5)cc4)[nH]nc3n2)cc(OC)c1OC [TCMDC-124890] | 40.62 | –
12 | Cc1ccc(CNc2cc(C(F)(F)F)nc(-c3ccc(S(C)(=O)=O)cc3)n2)cc1 [TCMDC-138598] | 20.79 | –
13 | CCOc1c(CNCCCNc2nc3ccccc3[nH]2)cc(I)cc1OC [TCMDC-140105] | 34.54 | –
14 | O=C(Nc1cccc(-c2nn3ccccc3c2-c2ccnc(Nc3ccccc3)n2)c1)c1cc(F)ccc1F [TCMDC-135823] | -54.26 | –
15 | Oc1cc2c(cc1CN1CCN(Cc3ccc(Cl)s3)CC1)CCC2 [TCMDC-124882] | -46.75 | –
16 | COCCNc1nc(N2CCC(CNC(=O)c3ccc(-c4ccc(C(=O)N(C)C)cc4C)cc3)CC2)nc2cc(OC)c(OC)cc12 [TCMDC-138729] | 5.197 | –
17 | COc1ccc(C2SCC(=O)N2CCc2ccc(OC)c(OC)c2)cc1 (centres unmarked) [TCMDC-125738] | 0.3725 | –
18 | Nc1ccc(-c2nc3ccc(Oc4ccc5nc(-c6ccc(N)cc6)[nH]c5c4)cc3[nH]2)cc1 [TCMDC-125791] | -25 | –
19 | COc1c(C2CCN(CCCCNC(=O)c3ccc(-c4ccc(C#N)cc4)c(O)c3)CC2)ccc2c1CCCC2 [TCMDC-138682] | 69.72 | –
20 | O=C(NC(c1ccccc1)c1ccccc1)C(c1cc2ccccc2o1)N1CCN(C(c2ccccc2)c2ccccc2)CC1 (centres unmarked) [TCMDC-141009] | -31.77 | –
21 | COc1cccc(CNC(=O)c2cnc(N3CCN(c4ccncc4)CC3)c(Cl)c2)c1 [TCMDC-134628] | 35.94 | –

Row | SMILES | % Inhibition [%] | % Inhibition (% Inhibition) [%]
22 | CC(C)(C)c1nn(-c2ccccc2)c2[nH]c(=O)c(CNCCc3ccccc3)cc12 [TCMDC-125381] | 14.37 | –
23 | CCCCCCc1c(C)[nH]c2cc(OC)ccc2c1=O [TCMDC-138010] | 73.98 | –
24 | O=C(/C=C/c1cc(F)cc(C(F)(F)F)c1)N1CCC(CN2CCC(c3c[nH]c4ccccc34)CC2)CC1 [TCMDC-140385] | -12.95 | –
25 | CCOC(=O)c1ccc2nc(-c3ccc(C(=O)NC4CCN(Cc5ccccc5)CC4)s3)[nH]c2c1 [TCMDC-140575] | -23.22 | –
26 | COc1ccc(C2=CCN(c3ccc(Cl)c(Cl)c3)C2=O)cc1OCCN1CCCCC1 [TCMDC-138795] | 24.05 | –
27 | O=[N+]([O-])c1ccc(N2CCCN(C(=S)Nc3ccc(F)cc3Br)CC2)nc1 [TCMDC-124054] | 81.59 | –
28 | CN1CCN(CCCN(Cc2cccc(-c3cccc(CNC4CCCC4)c3)c2)C(=O)CCC2CCCC2)CC1 [TCMDC-140555] | 119.1 | –
29 | O=C(Nc1ccc(Cl)cc1)Nc1cccc(-c2ccc(-c3nc4ccc(F)cc4[nH]3)cc2)c1 [TCMDC-133183] | 78.47 | –
30 | CCNCc1ccc(-c2cc3ncnc(Nc4ccc(OCc5cccc(F)c5)c(Cl)c4)c3s2)[nH]1 [TCMDC-135542] | -36.05 | –
31 | Cc1cccc2nc(-c3ccc(-c4cccc(CNC(C)C)c4)s3)[nH]c12.O=C(O)C(F)(F)F [TCMDC-132743] | 8.329 | –
32 | Cc1ccc(Nc2cc(C)nn2-c2nc(C)cc(=O)[nH]2)cc1 [TCMDC-123713] | 62.43 | –
33 | O=C(Nc1ccc(CN2CCOCC2)cc1)c1ccc(-c2ccc(Br)cc2)o1 [TCMDC-123781] | -11.97 | –
34 | O=C(NCCCCCCNCc1ccc(-c2ccccc2)cc1)Nc1ccc(Cl)c(Cl)c1 [TCMDC-140706] | 4.226 | –
35 | CN1CCN(C(C(=O)NCc2cc(Cl)cc(Cl)c2)c2ccc(NC(=O)Nc3ccccc3)cc2)CC1 (centres unmarked) [TCMDC-135287] | 18.98 | –
36 | O=C(Nc1cccc(-c2cccc(-c3nc4ccccc4[nH]3)c2)c1)c1cccnc1 [TCMDC-136928] | 76.9 | –
37 | CC1(C)N=C(N)N=C(N)N1OCCCNC(=O)c1ccc([N+](=O)[O-])cc1 [TCMDC-131666] | 6.997 | –
38 | COc1ccccc1CCCN1C(=O)C(c2ccccc2)(c2ccccc2)N=C1N [TCMDC-136504] | -6.463 | –
39 | CCCC1N=C(N)N=C(N)N1c1ccc(C)c(C)c1 (centres unmarked) [TCMDC-131301] | 2.054 | –
40 | CC(C)(C)OC(=O)N1CCC(C2CCN(C(=O)OC(C)(C)C)CC2)CC1 [TCMDC-132002] | 7.482 | –
41 | NCCNC(=O)c1ccc(-c2cnc3[nH]cc(-c4ccc(C(N)=O)cc4)c3c2)cc1 [TCMDC-132359] | 74.46 | –
42 | c1ccc(C(c2ccccc2)N2CCN(C(c3cccnc3)c3nnnn3C3CCCC3)CC2)cc1 (centres unmarked) [TCMDC-123571] | -4.144 | –

Row | SMILES | % Inhibition [%] | % Inhibition (% Inhibition) [%]
43 | O=C(Nc1cccc(-c2nn3ccccc3c2-c2ccnc(Nc3cccc(F)c3)n2)c1)c1c(F)ccc(F)c1Cl [TCMDC-135830] | 19.22 | –
44 | CN(c1ccc2c(c1)nc(NC(=O)C1(c3cc(F)ccc3F)CC1)n2C)c1ccnc(Nc2cccc(CS(C)(=O)=O)c2)n1 [TCMDC-141964] | -60.83 | –
45 | CS(=O)(=O)CCNC(=O)c1ccc(-c2cc3c(Nc4ccc5c(cnn5Cc5ccccc5)c4)ncnc3cn2)o1 [TCMDC-138125] | 1.646 | –
46 | CCSc1nc2sc3c(c2c(=O)n1-c1ccccc1)CCN(C)C3 [TCMDC-123852] | 14.1 | –
47 | NC(=S)Cc1ccc2c(c1)OCO2 [TCMDC-137863] | -6.254 | –
48 | COc1cc(C2CCN(CCCCNC(=O)c3ccc(NC(=O)c4ccc(Cl)c(Cl)c4)cc3)CC2)ccc1OC(C)C [TCMDC-138286] | 111.4 | –
49 | CC(C)(C)c1cc(/C=C/C(=O)NC2CCC(CN3CCC(c4c[nH]c5ccccc45)CC3)CC2)cc(C(C)(C)C)c1O (centres unmarked) [TCMDC-139757] | – | 96.1
50 | COc1ccc(NC(=O)/C=C/c2ccccc2Cl)cc1OCCN1CCC(NCc2ccccc2)CC1 [TCMDC-140746] | -31.11 | –
51 | O=C(CCc1cccc(O)c1)NCC(NCCCNc1cc(=O)c2ccccc2[nH]1)c1cc(Br)cc(Br)c1 (stereo not drawn) [TCMDC-140319] | -27.67 | –
52 | COc1ccc(F)cc1-c1ccc(C(=O)N2CCCN(c3ccc(C(F)(F)F)cn3)CC2)cc1 [TCMDC-133384] | -50.34 | –
53 | COc1cc2nc(Nc3ccc4c(ccn4Cc4ccccc4)c3)nc(Nc3ccc4c(ccn4Cc4ccccc4)c3)c2cc1OC [TCMDC-138237] | 94.63 | –
54 | O=C(Nc1ccncc1)c1cc(C(=O)Nc2ccncc2)cc([N+](=O)[O-])c1 [TCMDC-125671] | 89.24 | –
55 | CCc1c[nH]c2c(N(c3ccccc3)S(C)(=O)=O)cc(C(=O)N[C@@H](Cc3ccccc3)[C@H](O)CNCc3cccc(C(F)(F)F)c3)cc12 [TCMDC-135318] | 91.8 | –
56 | CN1CCN(CC2(Nc3nccc(NCCc4cn(C)c5ccccc45)n3)CCCCC2)CC1 [TCMDC-135122] | 114.3 | –
57 | CCOC(=O)c1[nH]c(-c2ccc(-c3ccccc3)cc2)nc1N [TCMDC-131797] | -4.943 | –
58 | Cc1cccc2[nH]c(-c3cccc(-c4cccc(NC(=O)c5csnn5)c4)c3)nc12 [TCMDC-136904] | 82.61 | –
59 | CC(=O)Nc1ccccc1OCc1cc2cc(C(=O)N3CCC(N4C(=O)OCc5ccccc54)CC3)ccc2o1 [TCMDC-138453] | 6.686 | –
60 | Nc1c2ccccc2nc2ccc(-c3ccccc3)cc12 [TCMDC-132030] | 118.4 | –
61 | CCOc1ccc(-c2nonc2NC(=O)c2ccccc2)cc1OCC [TCMDC-125199] | 91.48 | –
62 | Cc1ccc([N+](=O)[O-])cc1NC(=O)N(CC(O)c1ccccc1)C1CCCCC1 (centres unmarked) [TCMDC-123672] | 2.226 | –
